Results as given in PubChem BioAssay AID2417 (National Center for Advancing Translational Sciences (NCATS), 2010).
Screen size: about 140,000 compounds; about 4,300 (3.1%) were called active. Not shown: some 21% with an inconclusive outcome.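 The calls were made as follows: active = readout at or below -70, meaning at least 70% loss of cells showing the perinucleolar compartment, a nuclear body marking cancer cells; inconclusive = readout between -30 and a set limit; inactive = the rest.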 Only a selection was taken, and actives are over-represented in it overall.

Test: High Content Assay for Compounds that inhibit the Assembly of the Perinucleolar Compartment;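 also: plate controls were DMSO wells for no effect and camptothecin positive control wells for full effect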
Details: PC3M PTB-GFP, PNC prevalence imaging, 16 h; at 10 µM; hits give low values
How it was run: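 PC3M cells stably expressing PTB-GFP, 750–1000 cells/well, treated 16 h at 37 °C with compound (23 nl of library stock), in duplicate. After paraformaldehyde fixation and Hoechst stain, imaged at 20x; PNC prevalence scored by image analysis.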

Activity change (PNC), negative = inhibition, active:
COCCn1c(=O)[nH]c2cc(C(=O)NCc3cccnc3)ccc2c1=O -86.1%, Cc1nc(CNS(=O)(=O)c2ccc(Oc3ccccc3)cc2)cs1 -83.2%, CCOC(=O)c1c(NC(C)=O)sc2c(O)c(Br)ccc12 -80.8%, CCc1cccc(NC(=O)CCC(=O)O)c1 -102%, CC(=O)c1ccc(Oc2cc(C)nc(-n3nc(C)cc3C)n2)cc1 -86.2%, O=C(/C=C/c1ccc(Cl)cc1)N1CCN(c2ccccc2[N+](=O)[O-])CC1 -91.4%, CC1CCN(S(=O)(=O)c2ccc(S(=O)(=O)NCc3ccco3)cc2)CC1 -100%, O=C(NNC1CC(=O)N(c2cccc(Cl)c2)C1=O)c1cccnc1 (centres undefined) -121%, COc1ccccc1N1CCN(Cc2ccc(OC)c3ccccc23)CC1 -100%, CNc1nc(Nc2ccc(C)c(Cl)c2)nc(N)c1[N+](=O)[O-] -113%, CCOC(=O)c1c(-c2ccc(C)cc2C)csc1NC(=O)CSc1nnnn1C -85.2%, COC(=O)C1=C(C)N(c2ccc(Br)cc2)C(=O)/C1=C\c1ccco1 -80.8%, C/C=C/c1ccc(OCCOc2ccc(C=O)cc2OC)c(OC)c1 -108%, CN1CCCC(OC(=O)COc2ccc(Br)cc2)C1 (centres undefined) -86.4%, C=CCn1c(SCc2csc(C)n2)nc2scc(-c3ccc(C)o3)c2c1=O -99.5%, COc1ccc(NC(=O)COC(=O)c2ccc(NS(=O)(=O)/C=C/c3ccccc3)cc2)cc1 -91.4%, Cc1c(Cl)c([N+](=O)[O-])nn1CCCC(=O)NC(C)c1ccccc1 (centres undefined) -83.2%, Cc1c(Cl)cccc1NC(=O)Nc1ccc(C(=O)N2CCCC2)cc1 -83.7%, COc1ccccc1NC(=O)C1=C(C)Nc2nc3ccccc3n2C1c1cccs1 (centres undefined) -82.7%, N#CC1=C(N)Oc2c(sc3ccccc23)C1c1ccco1 (centres undefined) -91.1%, CCOC(=O)C1=C(CC)Nc2ccccc2N=C1NC(=O)c1cccc(S(=O)(=O)N2CCCC2)c1 -114%

Activity change (PNC), negative = inhibition, inactive:
Cc1ccc(O)c(CNc2nc3ccccc3n2C)c1 -1.77%, Cc1ccsc1C(=O)N/N=C/c1ccc([N+](=O)[O-])cc1 -4.41%, COCC(C)n1c(C)cc(C(=O)CSc2cc(C)c3ccccc3n2)c1C (centres undefined) -11.6%, C/C(=N\NC(=O)Cc1ccc(Cl)cc1)c1ccccn1 -18.2%, O=C(NCCc1ccccc1)/C(=C\c1ccc([N+](=O)[O-])cc1)NC(=O)c1ccccc1 -6.81%, COc1cc(/C=C/C(=O)N2c3ccccc3Sc3ccc(C(F)(F)F)cc32)cc(OC)c1OC -24.5%, CC(C)NC(=S)N1CCN(C(c2ccccc2)c2ccccc2)CC1 12%, Cc1cccc(C(=O)NC(=S)N2CCN(c3ccc([N+](=O)[O-])cc3)CC2)c1 8.71%, CC(C)Nc1nc(N(c2ccccc2)c2ccccc2)nc(-n2ccnc2)n1 -4.69%, CN(C)S(=O)(=O)c1cc(NC(=O)CN2C(=O)NC3(CCCc4ccccc43)C2=O)ccc1Cl (centres undefined) 71.5%, Cc1ccc(NC(=O)c2cccs2)cc1S(=O)(=O)N(C)C 22.8%, S=C(NCc1ccc(Cl)cc1)NC1CCCCC1 32.1%, CCOC(=O)c1sc(NC(=O)c2cc(S(=O)(=O)N3CCOCC3)ccc2C)nc1C -23.4%, Cc1ccc(C(C)(C)C)c(OCCCCN2CCCC2)c1 -12.5%, CC(C)CNC(=O)c1cc(-c2ccc(Br)cc2)on1 -2.59%, Cc1cc(C)nc(NC(=O)Nc2ccccc2C(F)(F)F)n1 -23.4%, O=C(CN1CCN(S(=O)(=O)c2ccc(Br)cc2)CC1)Nc1ccccc1C(=O)c1ccccc1 41.1%, CCc1ccc(C2C(C#N)=C(N)Oc3n[nH]c(CC(=O)OC)c32)cc1 (centres undefined) 18.8%, N#Cc1c(NC(=O)CCCN2C(=O)c3ccccc3C2=O)oc(-c2ccccc2)c1-c1ccccc1 -11.2%, CCNS(=O)(=O)c1ccc(NC(=O)c2cncc(Br)c2)cc1 6.83%, CO/N=C/c1ccc(N2CCN(C(=O)c3cccc(Cl)c3)CC2)c([N+](=O)[O-])c1 77.9%, Cc1cc(O)ccc1NC1=CC(=O)CC(C)(C)C1 -15.4%, COc1ccc(N(C(=O)c2ccc(C)cc2)S(=O)(=O)c2cccs2)cc1 19.1%, CNS(=O)(=O)c1ccc(N2CCCC2=O)c([N+](=O)[O-])c1 -24.4%, CCCCOc1ccc(C(=O)NN2CCN(C)CC2)cc1 15.4%, Cc1cnc(NC(=O)CSc2c(Cl)cccc2Cl)s1 79.3%, Cc1cc(Cl)ccc1NC(=S)N1CCC(C(N)=O)(N2CCCCC2)CC1 74.5%, Cc1ccc(CNC(=O)COc2ccc3c(c2)CCC3)cc1 -5.6%, CCC1=NN(C(=O)Cc2ccc([N+](=O)[O-])cc2)C(O)(c2ccc(Br)cc2)C1 (centres undefined) 99.6%, Cn1cc([N+](=O)[O-])c(C(=O)Nc2cnn(Cc3ccc(F)cc3)c2)n1 -17%, C=C(C)c1cccc(C(C)(C)NC(=O)NC2CCCC2)c1 24%, COc1ccccc1N1CCN(Cc2nnnn2CCc2ccccc2)CC1 -5.45%, CCc1ccc(C2C(C#N)=C(N)N(N(C)C)C3=C2C(=O)CCC3)s1 (centres undefined) 36.4%, CN(CC(=O)Nc1ccc(S(=O)(=O)N2CCCC2)cc1)Cc1ccc(Cl)c(Cl)c1 14.3%, Cc1ccc(SCC(=O)Nc2ccc3c(c2)OCCO3)cc1 36.7%, N#CCCN1CCN(S(=O)(=O)c2ccc(S(=O)(=O)N3CCCC3)cc2)CC1 -15%, COc1ccc(N2C(=O)CC(SC(C)C)C2=O)cc1 (centres undefined) 36.9%, CCOc1ccc(NC(=O)CSc2ncnc3c2sc2ccccc23)cc1 42.2%, Cc1cc(=O)oc2ccc(OCC(=O)O)cc12 55.8%, Cc1nn(-c2ccccc2)c(-n2cccc2)c1C(=O)O 4.84%, O=C(CN1C(=O)NC2(CCCCCC2)C1=O)NCc1cccs1 -4.41%, O=C(N/N=C/c1ccccn1)C12CC3CC(CC(C3)C1)C2 -19.1%, O=C(O)C1CC(=O)N(Cc2cccnc2)C1 (centres undefined) -9.97%, CCOC(=O)c1cccnc1NC(=O)c1ccncc1 -1.7%, COc1ccccc1N1CCN(C(=O)c2ccc(S(=O)(=O)N3CCCCC3)cc2)CC1 48.1%, COc1cc(/C=N\NC(=O)c2nonc2N)c(OC)cc1Br 16.4%, CCOC(=O)C1=C(C)NC(C)=C(C(=O)OCC)C1C1=COCCO1 12%, Cc1nc2sc(C(=O)c3ccccc3)c(N)c2c2c1CCCC2 7.19%, CC1(C)C(=O)Nc2ccccc2N1C(=O)COC(=O)Cn1cnc2ccccc2c1=O -28.4%, O=C(CN1C(=O)/C(=C\c2ccc(C(F)(F)F)cc2)Sc2ccccc21)NCc1ccco1 37.6%, COc1ccc(CNC(=O)CCCn2nc(C)c([N+](=O)[O-])c2C)cc1 1.72%, O=C(Nc1nncs1)c1cccc(S(=O)(=O)N2CCCCC2)c1 -22%, Cc1cc(C(C)(C)C)cc(C)c1N 15.5%, COc1cccc(/C=N/NC(=O)c2cccc([N+](=O)[O-])c2)c1OS(=O)(=O)c1ccc(C)cc1 20.7%, CC(=O)CCC(=O)c1ccc2ccccc2c1 36.3%, CCCC/S(C)=N/S(=O)(=O)c1ccc(C)cc1 (centres undefined) 24.9%, Cc1c(C2=CCN(S(=O)(=O)c3ccc(Cl)cc3)CC2)c2ccccc2n1C 30.7%, Cc1cc(C)nc(N(C#N)CC(=O)Nc2ccccc2)n1 -18.1%, CCOC(=O)CSc1nnc(NC(=O)c2cccc(S(=O)(=O)N3CCCCC3)c2)s1 19.2%, COc1cccc(NC(=O)CC(c2ccc(OC(C)C)cc2)c2ccccc2OC)c1 (centres undefined) 21%, CCOc1ccccc1N1CCN(C(=S)Nc2ccc(S(N)(=O)=O)cc2)CC1 -28.8%, CCCCC(=O)N/N=C(\C)CC(=O)Nc1cc(Cl)ccc1OC 41.6%, COc1cccc(CNCCc2c[nH]c3ccccc23)c1OCc1ccccc1F 9.41%, CCOC(=O)/C(=N\Nc1cc(Cl)ccc1Cl)N1CCN(C)CC1 -27.3%, CCOC(=O)C1CCN(C(=O)/C=C/c2cc(OC)c(OC)c(OC)c2)CC1 5.16%, COc1ccccc1NC(=O)C1=C(C)Nc2ncnn2C1c1ccc(C)o1 (centres undefined) -27.1%, CCc1cccc(CC)c1NC(=O)COc1ccccc1C(=O)c1cc(C#N)c(=O)n(C2CCCCC2)c1 -12.2%, CCC1C=C(c2ccccc2)C=CN=C1N(CC)CC (centres undefined) -9.28%, COc1ccc(/C(N)=N/OC(=O)CCCc2ccccc2)cc1 -16.1%, O=C(Oc1ccc([N+](=O)[O-])cc1)c1ccc2ccccc2n1 -25.3%, O=c1oc2cc(O)ccc2cc1-c1ccc(F)cc1 13%, CC(C)CC(COCc1ccc(Cl)cc1)N1CCN(C(=O)c2ccc(C(F)(F)F)cc2)CCC1=O (centres undefined) 49.5%, Cc1cc(Nc2ccccc2)n(CCC#N)n1 -16.1%
